# Data as given in PubChem BioAssay.
# Calls of active or inactive are those of the source.
# What was measured:
# [1] = test system: Wnt5a (protein binding on small-molecule microarray); test: small molecules binding Wnt5a protein – biophysical, small-molecule microarray, 635/667 nm fluorescence, primary screen (AID 1142); settings: 635 nm fluorescence, higher = more signal;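 note: fluorescence read at 667 nm with signal to noise per printed feature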
# [2] = ATP-based viability of Huh7 replicon cells – cell-based, CellTiter-Glo luminescence, basal, 48 h, cytotoxicity control for HCV replication inhibitor project, primary screen (AID 1143); settings: higher = more signal, called active from +8 up or from −8 down;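 note: Huh7 hepatoma cells carrying a hepatitis C replication reporter with no stimulus; test concentration not given here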
# [3] = basal CRE-LacZ reporter activity in PC12 – cell-based, unstimulated, primary screen (AID 1145); settings: no forskolin, luminescence, 4.5 h, higher = more signal, called active from +8 up or from −8 down
# [4] = forskolin-driven CRE-LacZ activity in PC12 – cell-based, CRE-LacZ reporter, forskolin-stimulated, primary screen (AID 1146); settings: luminescence, 4.5 h, higher = more signal, called active from +8 up or from −8 down;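 note: PC12 cells with 6xCRE LacZ reporter stimulated by forskolin 10 µM; beta-galactosidase reporter signal reflecting CREB driven transcription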
# [5] = molecular target: Streptavidin (Streptomyces avidinii) (UniProt P22629); test: compounds binding control protein streptavidin – biophysical, small-molecule microarray, 635/667 nm fluorescence, artefact control for SMM compound annotation, primary screen (AID 1147); settings: higher = more signal;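 note: signal reflects streptavidin binding to arrayed compounds as a control protein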
# Sequence of Streptavidin (Streptomyces avidinii) (P22629 whole entry, looked up): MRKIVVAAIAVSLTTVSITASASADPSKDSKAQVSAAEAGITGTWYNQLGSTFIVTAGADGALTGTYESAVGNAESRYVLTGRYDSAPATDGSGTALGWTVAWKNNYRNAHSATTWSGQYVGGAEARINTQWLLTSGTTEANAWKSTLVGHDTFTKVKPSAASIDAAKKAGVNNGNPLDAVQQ
# [6] = probe aInhba binding on compound microarray – biochemical, small-molecule microarray, 635/667 nm fluorescence, primary screen (AID 1148); settings: higher = more signal;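 note: score merges 667nm spot fluorescence with signal-to-noise for antibody binding to printed compounds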
# Torsin-1A (Homo sapiens) [7] = molecular target: Torsin-1A (Homo sapiens) (UniProt O14656); test: TOR1A wild-type binding on microarray – cell lysate, small-molecule microarray, lysate, 635/667 nm, primary screen (AID 1149); settings: COS7 hTOR1A-WT lysate, 635 nm fluorescence, higher = more signal
# Sequence of Torsin-1A (Homo sapiens) (O14656 whole entry, looked up): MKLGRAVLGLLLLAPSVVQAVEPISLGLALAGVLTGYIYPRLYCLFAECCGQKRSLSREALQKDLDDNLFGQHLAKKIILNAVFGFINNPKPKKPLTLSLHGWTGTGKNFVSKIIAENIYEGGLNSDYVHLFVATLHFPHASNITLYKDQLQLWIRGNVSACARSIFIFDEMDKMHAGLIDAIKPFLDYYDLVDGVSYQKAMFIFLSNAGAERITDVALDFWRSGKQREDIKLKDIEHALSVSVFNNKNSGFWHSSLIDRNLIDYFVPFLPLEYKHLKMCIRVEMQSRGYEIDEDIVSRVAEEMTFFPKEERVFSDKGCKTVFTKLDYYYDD
# Torsin-1A (Homo sapiens) [8] = molecular target: Torsin-1A (Homo sapiens) (UniProt O14656); test: torsin A mutant lysate binding on microarrays – cell lysate, small-molecule microarray, COS7 lysate, 635/667 nm fluorescence, primary screen (AID 1150); settings: COS7 hTOR1A mutant lysate, 635 nm fluorescence, higher = more signal;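 note: score pools 667 nm emission and signal to noise measuring lysate protein binding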
# [9] = test system: Sonic hedgehog protein (Shh); test: Sonic hedgehog microarray binding compounds – biochemical, small-molecule microarray, 635/667 nm fluorescence, primary screen (AID 1151); settings: 635 nm fluorescence, higher = more signal;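 note: Shh protein binding to compounds spotted on small-molecule microarray slides; score combines spot fluorescence intensity with signal-to-noise across triplicate slides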
# [10] = optical density shifts of acrAB sulA E. coli – strain DRC41, OD650, 48 h, E. coli filamentation inducer project, primary screen (AID 1152); settings: higher = more signal, called active from +8 up or from −8 down;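 note: E. coli MC1000 strain DRC41 lacking acrAB efflux pump and sulA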
# [11] = probe aLefty1 binding on compound microarray – biochemical, small-molecule microarray, 635/667 nm fluorescence, primary screen (AID 1153); settings: higher = more signal;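 note: score merges spot fluorescence with signal-to-noise ratio from the scanned slide images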
# [12] = plasmodial surface anion channel blockers, osmotic lysis – cell-based, P. falciparum Indochina, OD700, 1 h, primary screen (AID 1154); settings: P. falciparum Indochina infected RBC osmotic lysis, higher = more signal, called active from +8 up or from −8 down
# [13] = plasmodial surface anion channel blockers, osmotic lysis – cell-based, P. falciparum Indochina, OD700, 2 h, primary screen (AID 1155);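 note: lysis reports solute entry through the parasite surface anion channel PSAC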; settings: P. falciparum Indochina infected erythrocytes, higher = more signal, called active from +8 up or from −8 down
# [14] = changes in parasitized red cell lysis, either direction – P. falciparum Indochina, OD700, 3 h, PSAC antagonist project, primary screen (AID 1156); settings: P. falciparum-infected erythrocytes, osmotic lysis, higher = more signal, called active from +8 up or from −8 down
# [15] = plasmodial surface anion channel blockers, osmotic lysis – cell-based, P. falciparum Indochina, OD700, 18 h, primary screen (AID 1157); settings: P. falciparum Indochina infected erythrocytes, osmotic lysis OD700, 18 h; higher = more signal, called active from +8 up or from −8 down
# [16] = S6 kinase pathway phospho-S6 level changes – cell-based, A549, cytoblot, luminescence, serum-stimulated, primary screen (AID 1158); settings: 5 h, higher = more signal;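 note: serum-stimulated A549 lung adenocarcinoma cells; signal is phosphorylated S6 detected by cytoblot immunostaining with HRP secondary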
# [17] = molecular target: NADPH oxidase 2 (Homo sapiens) (UniProt P04839); test: compounds shifting NOX2 Amplex Red fluorescence – cell-based, HEK293-NOX2, PMA-stimulated, NOX inhibitor project, primary screen (AID 1159); settings: 45 min, higher = more signal, called active from +8 up or from −8 down; note: test concentration not given here
# Sequence of NADPH oxidase 2 (Homo sapiens) (P04839 whole entry, looked up): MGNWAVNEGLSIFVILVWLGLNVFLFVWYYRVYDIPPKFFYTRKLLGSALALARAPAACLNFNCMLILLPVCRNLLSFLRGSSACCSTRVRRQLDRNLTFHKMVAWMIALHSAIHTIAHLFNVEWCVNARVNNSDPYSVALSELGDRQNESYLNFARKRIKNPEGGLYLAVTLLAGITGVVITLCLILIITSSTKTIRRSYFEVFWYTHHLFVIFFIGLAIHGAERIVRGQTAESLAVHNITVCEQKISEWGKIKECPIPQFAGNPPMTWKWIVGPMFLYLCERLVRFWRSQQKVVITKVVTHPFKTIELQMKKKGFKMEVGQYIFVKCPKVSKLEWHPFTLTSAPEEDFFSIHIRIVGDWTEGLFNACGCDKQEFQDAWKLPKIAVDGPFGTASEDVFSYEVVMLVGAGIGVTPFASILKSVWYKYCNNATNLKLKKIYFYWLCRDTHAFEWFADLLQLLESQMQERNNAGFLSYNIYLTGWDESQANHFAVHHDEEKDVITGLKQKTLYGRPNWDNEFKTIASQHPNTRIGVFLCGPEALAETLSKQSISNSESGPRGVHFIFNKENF
# [18] = molecular target: NADPH oxidase 4 (Homo sapiens) (UniProt Q9NPH5); test: compounds shifting NOX4 Amplex Red fluorescence – cell-based, HEK293-NOX4, tetracycline-induced, NOX inhibitor project, primary screen (AID 1160); settings: HEK293-NOX4, Amplex Red H2O2 fluorescence, 45 min; higher = more signal, called active from +8 up or from −8 down
# Sequence of NADPH oxidase 4 (Homo sapiens) (Q9NPH5 whole entry, looked up): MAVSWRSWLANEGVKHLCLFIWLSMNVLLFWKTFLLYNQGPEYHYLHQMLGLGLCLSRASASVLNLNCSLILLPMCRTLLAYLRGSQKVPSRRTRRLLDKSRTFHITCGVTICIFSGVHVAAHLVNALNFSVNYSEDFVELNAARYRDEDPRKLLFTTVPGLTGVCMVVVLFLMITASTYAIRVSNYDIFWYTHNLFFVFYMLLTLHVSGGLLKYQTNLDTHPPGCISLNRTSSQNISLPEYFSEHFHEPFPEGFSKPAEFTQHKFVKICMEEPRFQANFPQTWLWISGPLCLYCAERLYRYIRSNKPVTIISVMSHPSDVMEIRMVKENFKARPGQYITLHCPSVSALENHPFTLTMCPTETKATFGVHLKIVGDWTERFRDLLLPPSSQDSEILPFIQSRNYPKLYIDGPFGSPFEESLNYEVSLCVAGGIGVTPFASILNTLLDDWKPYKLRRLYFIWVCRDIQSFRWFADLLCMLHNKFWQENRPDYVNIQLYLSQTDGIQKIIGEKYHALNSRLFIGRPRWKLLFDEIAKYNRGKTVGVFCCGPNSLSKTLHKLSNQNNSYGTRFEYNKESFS
# [19] = molecular target: NADPH oxidase 5 (Homo sapiens) (UniProt Q96PH1); test: compounds shifting NOX5 Amplex Red fluorescence – cell-based, HEK293-NOX5, NOX inhibitor project, primary screen (AID 1161); settings: HEK293-NOX5, ionomycin, 45 min, higher = more signal
# Sequence of NADPH oxidase 5 (Homo sapiens) (Q96PH1 whole entry, looked up): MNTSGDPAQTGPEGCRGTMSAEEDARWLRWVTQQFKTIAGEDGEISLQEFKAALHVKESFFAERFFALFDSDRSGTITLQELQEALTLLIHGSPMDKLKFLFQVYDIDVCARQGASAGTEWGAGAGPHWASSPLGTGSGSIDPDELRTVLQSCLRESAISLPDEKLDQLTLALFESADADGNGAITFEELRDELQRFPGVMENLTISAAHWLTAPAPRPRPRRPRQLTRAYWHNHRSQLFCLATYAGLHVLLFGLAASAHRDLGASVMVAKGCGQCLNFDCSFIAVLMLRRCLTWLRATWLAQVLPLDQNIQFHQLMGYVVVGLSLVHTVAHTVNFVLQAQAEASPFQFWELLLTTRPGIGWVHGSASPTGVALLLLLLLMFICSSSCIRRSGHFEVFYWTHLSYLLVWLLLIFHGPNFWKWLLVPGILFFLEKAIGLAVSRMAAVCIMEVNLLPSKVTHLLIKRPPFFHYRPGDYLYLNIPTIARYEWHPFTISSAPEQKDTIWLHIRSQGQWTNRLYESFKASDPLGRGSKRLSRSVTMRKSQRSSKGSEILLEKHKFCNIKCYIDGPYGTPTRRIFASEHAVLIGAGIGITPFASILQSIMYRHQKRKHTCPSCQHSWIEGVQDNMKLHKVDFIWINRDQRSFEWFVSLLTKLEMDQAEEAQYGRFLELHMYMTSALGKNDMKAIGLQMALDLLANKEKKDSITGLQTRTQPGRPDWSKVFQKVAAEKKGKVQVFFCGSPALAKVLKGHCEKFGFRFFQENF
# [20] = compound effects on lung adenocarcinoma cell viability – A549, calcein-AM fluorescence, 48 h, basal, profiling panel (AID 1162); settings: higher = more signal; note: test concentration not given here
SMILES,composite z-score [1],z-score [2],z-score [3],z-score [4],composite z-score [5],composite z-score [6],composite z-score (Torsin-1A (Homo sapiens) [7]),composite z-score (Torsin-1A (Homo sapiens) [8]),composite z-score [9],z-score [10],composite z-score [11],z-score [12],z-score [13],z-score [14],z-score [15],z-score [16],z-score [17],z-score [18],z-score [19],z-score [20]
CCCCCN1CC=CC23O[C@@H]4/C=C\CCC(C)OC(=O)C4[C@H]2C(=O)N(CCCO)[C@@H]3C1=O (stereo not given in full),0.0429,-1.37 (inactive),0.487 (inactive),0.213 (inactive),-0.67,-0.245,0.26,-0.147,-0.0977,1.5 (inactive),-0.229,-0.404 (inactive),-0.0816 (inactive),0.787 (inactive),0.281 (inactive),0.0147,1.86 (inactive),0.381 (inactive),2.57,-0.367
C=C(COC)/C(=C/C[C@H](OC(C)=O)c1ccc(CO)o1)c1cnc2ccccc2c1,0.251,-0.461 (inactive),0.844 (inactive),-1.08 (inactive),1.45,0.0173,1.21,1.42,2.15,1.23 (inactive),-0.145,3.78 (inactive),-1.35 (inactive),-0.148 (inactive),-2.05 (inactive),-0.198,2.33 (inactive),0.615 (inactive),0.915,0.283
CN1C=C(C(=O)OCCS(C)(=O)=O)C(C(=O)OCCS(C)(=O)=O)=CC(CCCO)=CC1c1cccs1 (stereo not given),0.131,-0.894 (inactive),5.95 (inactive),-1.56 (inactive),-0.0015,-0.299,0.408,0.0286,1.05,0.302 (inactive),-0.0011,1.91 (inactive),-1.53 (inactive),-0.727 (inactive),-1.71 (inactive),-0.496,0.92 (inactive),0.858 (inactive),0.0246,2.6
CCCCC(=C=CC[C@H](O)c1cccc(OCCO)c1)CCO,-0.0668,-0.081 (inactive),4.86 (inactive),-0.679 (inactive),-0.209,0.0355,1.13,0.983,0.242,0.892 (inactive),0.37,11.4 (active),1.91 (inactive),1.2 (inactive),0.774 (inactive),-0.679,1.06 (inactive),0.362 (inactive),-1.64,1.13
CC(C)C[C@@H]1NC(=O)[C@@H]2C[C@H](C(=O)NCCCCCNC(=O)CS)[C@H](c3cccc(OCCO)c3)N2C1=O,0.257,-1.59 (inactive),0.147 (inactive),-1.09 (inactive),0.811,0.0207,1.31,0.824,2.03,1.8 (inactive),0.348,3.21 (inactive),-0.422 (inactive),-1.74 (inactive),-1.93 (inactive),0.955,2.24 (inactive),0.84 (inactive),0.00283,0.221
CC(C)N1C(=O)c2ccccc2[C@@H](C(=O)NCc2ccccc2)[C@@H]1c1ccc(CO)cc1,0.0422,-0.144 (inactive),0.0279 (inactive),-0.659 (inactive),-1.17,-0.206,0.81,0.436,-0.49,1.12 (inactive),-0.15,2.59 (inactive),0.425 (inactive),0.884 (inactive),0.818 (inactive),0.325,-0.00885 (inactive),0.454 (inactive),-0.101,0.538
C/C=C/[C@@H](CCn1cc(CCO[Si](C(C)C)(C(C)C)C(C)C)nn1)[Si](C)(C)c1ccc(OC)cc1,-0.569,-3.19 (inactive),3.29 (inactive),-1.01 (inactive),-1.27,-0.39,-0.72,0.741,-0.526,0.415 (inactive),-0.315,0.305 (inactive),0.0452 (inactive),-0.606 (inactive),-1.92 (inactive),2.96,-0.937 (inactive),0.0135 (inactive),-0.497,1.74
COCCCNC(=O)[C@@]1(C)c2ccccc2C(=O)N(Cc2cc(F)cc(C(F)(F)F)c2)[C@H]1c1ccc(CO)cc1,-0.0509,-0.914 (inactive),-0.0512 (inactive),-0.883 (inactive),-0.624,-0.38,0.891,-0.439,-1.16,1.7 (inactive),-0.279,1.13 (inactive),0.459 (inactive),0.0539 (inactive),0.0567 (inactive),0.0396,0.184 (inactive),-1.4 (inactive),0.42,-0.0292
C=C(C1=CCN(S(=O)(=O)c2ccc(C)cc2)C1)[C@@H](OC(C)=O)[C@@H]1CCCN1S(=O)(=O)c1ccccc1[N+](=O)[O-],0.0375,-4.37 (inactive),2.02 (inactive),-1.11 (inactive),-1.05,-0.128,-0.499,-0.406,0.706,2.47 (inactive),-0.109,26.3 (active),17 (active),0.77 (inactive),0.623 (inactive),0.993,0.0272 (inactive),-1.36 (inactive),0.69,-0.498
